# Measurements published in the supplement of paper PMC10037445.
# Over roughly 2,900 compounds, “NF-kB SEAP reporter activity, fold change vs agonist alone” has its median near 0.99; the highest 2% begin near 2.6. This excerpt belongs to a sample that is enriched for the highest values.
# Experiments:
# [1] = system: RAW-Dual; assay: NF-kB SEAP reporter activity, fold change vs agonist alone; higher = enhanced NF-kB activity
# Summary of the method: (§1)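 Supernatant from RAW-Dual macrophages was read after 20 hours for IRF by QuantiLuc luminescence and for NF-κB by QuantiBlue absorbance at 620 nm. The cells (50,000 cells/well in DMEM, 384-well plates, 37 °C, 5% CO2) had received 50 nL of library stock by pin tool and, 1 h later, a PRR agonist. Reporter activity is expressed relative to agonist-alone wells as fold change, and wells were flagged cytotoxic if IncuCyte confluency was under 70% of agonist controls in both mask sets.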
# [2] = system: RAW-Dual; assay: NF-kB SEAP reporter activity, fold change vs agonist alone; cytotoxicity flag (confluency mask): not cytotoxic; higher = enhanced NF-kB activity
# Summary of the method: as §1
# [3] = system: RAW-Dual; assay: NF-kB SEAP reporter activity, fold change vs agonist alone; cytotoxicity flag (confluency mask): cytotoxic (confluency <70% of control); higher = enhanced NF-kB activity
# Summary of the method: as §1
# [4] = library stock concentration (final ~1000-fold dilution): 10 mM, cytotoxicity flag (confluency mask): not cytotoxic, agonist: Imiquimod (TLR7) […]
# [5] = library stock concentration (final ~1000-fold dilution): 10 mM, cytotoxicity flag (confluency mask): not cytotoxic, agonist: MPLA (TLR4) […]
# [6] = agonist: ODN 1826 (TLR9) 0.5 ug/mL
# [7] = agonist: Pam2CSK4 (TLR2/6) 0.1 ug/mL
# [8] = agonist: Pam3CSK4 (TLR2/1) 0.1 ug/mL
# [9] = library stock concentration (final ~1000-fold dilution): 10 mM, cytotoxicity flag (confluency mask): cytotoxic (confluency <70% of control), agonist: Imiquimod (TLR7) […]
# [10] = library stock concentration (final ~1000-fold dilution): 10 mM, cytotoxicity flag (confluency mask): cytotoxic (confluency <70% of control), agonist: MPLA (TLR4) […]
compound,measurement,setting,value
O=C(NC(C1CC1)C(F)(F)F)c1cc(-c2cnn3cc(-c4ccc(F)cc4)cnc23)cs1 (configuration not stated),NF-kB SEAP reporter activity,[1]; [4],1.28
same,NF-kB SEAP reporter activity,[1]; [5],1.98
Cl.Cl.c1cc(-c2cnn3cc(-c4ccc(OCCN5CCCCC5)cc4)cnc23)ccn1 (library stock concentration (final ~1000-fold dilution): 10 mM water),NF-kB SEAP reporter activity,[2]; agonist: LPS (TLR4) 0.1 ug/mL,1.69
same,NF-kB SEAP reporter activity,[2]; [6],0.252
same,NF-kB SEAP reporter activity,[2]; [7],1.44
same,NF-kB SEAP reporter activity,[2]; [8],1.92
O=C(NC(C1CC1)C(F)(F)F)c1cc(-c2cnn3cc(-c4ccc(F)cc4)cnc23)cs1 (configuration not stated) (library stock concentration (final ~1000-fold dilution): 10 mM),NF-kB SEAP reporter activity,[2]; agonist: LPS (TLR4) 0.1 ug/mL,2.68
same,NF-kB SEAP reporter activity,[2]; [6],1.73
same,NF-kB SEAP reporter activity,[2]; [7],2.46
same,NF-kB SEAP reporter activity,[2]; [8],3.14
Cl.Cl.c1cc(-c2cnn3cc(-c4ccc(OCCN5CCCCC5)cc4)cnc23)ccn1,NF-kB SEAP reporter activity,"[1]; library stock concentration (final ~1000-fold dilution): 10 mM water, cytotoxicity flag (confluency mask): not cytotoxic, agonist: Imiquimod (TLR7) […]",0.944
same,NF-kB SEAP reporter activity,"[1]; library stock concentration (final ~1000-fold dilution): 10 mM water, cytotoxicity flag (confluency mask): not cytotoxic, agonist: MPLA (TLR4) […]",1.2
CCC(=C(c1ccccc1)c1ccc(OCCN(C)C)cc1)c1ccccc1,NF-kB SEAP reporter activity,[1]; [9],1.53
same,NF-kB SEAP reporter activity,[1]; [10],1.52
CCC(=C(c1ccccc1)c1ccc(OCCN(C)C)cc1)c1ccccc1 (library stock concentration (final ~1000-fold dilution): 10 mM),NF-kB SEAP reporter activity,[3]; agonist: LPS (TLR4) 0.1 ug/mL,0.687
same,NF-kB SEAP reporter activity,[3]; [6],0.447
same,NF-kB SEAP reporter activity,[3]; [7],0.398
same,NF-kB SEAP reporter activity,[3]; [8],0.525
Cc1ccccc1C(OCCN(C)C)c1ccccc1.Cl (configuration not stated) (library stock concentration (final ~1000-fold dilution): 10 mM),NF-kB SEAP reporter activity,[2]; agonist: LPS (TLR4) 0.1 ug/mL,1.29
same,NF-kB SEAP reporter activity,[2]; [6],0.935
same,NF-kB SEAP reporter activity,[2]; [7],0.934
same,NF-kB SEAP reporter activity,[2]; [8],0.932
Cc1ccccc1C(OCCN(C)C)c1ccccc1.Cl (configuration not stated),NF-kB SEAP reporter activity,[1]; [4],1.38
same,NF-kB SEAP reporter activity,[1]; [5],1.13
COc1cc(OC)cc(-c2cc3cnc(N)nc3nc2NC(=O)NC(C)(C)C)c1,NF-kB SEAP reporter activity,[1]; [4],0.989
same,NF-kB SEAP reporter activity,[1]; [5],1.1
CCN(CC)CCCCNc1ncc2cc(-c3cc(OC)cc(OC)c3)c(NC(=O)NC(C)(C)C)nc2n1,NF-kB SEAP reporter activity,[1]; [9],2.8
same,NF-kB SEAP reporter activity,[1]; [10],2.71
CNc1ncc2cc(-c3cc(NC(=O)NCCC(C)(C)C)c(F)cc3C)c(C)nc2n1 (library stock concentration (final ~1000-fold dilution): 2 mM),NF-kB SEAP reporter activity,[2]; agonist: LPS (TLR4) 0.1 ug/mL,1.42
same,NF-kB SEAP reporter activity,[2]; [6],0.533
same,NF-kB SEAP reporter activity,[2]; [7],0.218
same,NF-kB SEAP reporter activity,[2]; [8],0.28
COc1cc(OC)cc(-c2cc3cnc(N)nc3nc2NC(=O)NC(C)(C)C)c1 (library stock concentration (final ~1000-fold dilution): 10 mM),NF-kB SEAP reporter activity,[2]; agonist: LPS (TLR4) 0.1 ug/mL,5.36
same,NF-kB SEAP reporter activity,[2]; [6],1.02
same,NF-kB SEAP reporter activity,[2]; [7],0.578
same,NF-kB SEAP reporter activity,[2]; [8],0.747
CNc1ncc2cc(-c3cc(NC(=O)NCCC(C)(C)C)c(F)cc3C)c(C)nc2n1,NF-kB SEAP reporter activity,"[1]; library stock concentration (final ~1000-fold dilution): 2 mM, cytotoxicity flag (confluency mask): not cytotoxic, agonist: Imiquimod (TLR7) […]",0.497
same,NF-kB SEAP reporter activity,"[1]; library stock concentration (final ~1000-fold dilution): 2 mM, cytotoxicity flag (confluency mask): not cytotoxic, agonist: MPLA (TLR4) […]",0.918
CCN(CC)CCCCNc1ncc2cc(-c3cc(OC)cc(OC)c3)c(NC(=O)NC(C)(C)C)nc2n1 (library stock concentration (final ~1000-fold dilution): 10 mM),NF-kB SEAP reporter activity,[3]; agonist: LPS (TLR4) 0.1 ug/mL,0.324
same,NF-kB SEAP reporter activity,[3]; [6],0.891
same,NF-kB SEAP reporter activity,[3]; [7],1.72
same,NF-kB SEAP reporter activity,[3]; [8],1.56
O=C(c1cccc(Br)c1)N1CCC(N2CCCC2)CC1,NF-kB SEAP reporter activity,[1]; [5],1.09
O=C(c1cccc(Br)c1)N1CCC(N2CCCC2)CC1 (library stock concentration (final ~1000-fold dilution): 10 mM),NF-kB SEAP reporter activity,[2]; agonist: LPS (TLR4) 0.1 ug/mL,1.39
same,NF-kB SEAP reporter activity,[2]; [6],0.951
same,NF-kB SEAP reporter activity,[2]; [7],1.16
same,NF-kB SEAP reporter activity,[2]; [8],0.966
O=C(NC1(c2ccccc2)CC1)c1c(CN2CCC(N3CCCCC3)CC2)c(-c2cccc(C(F)(F)F)c2)nc2cc(Br)ccc12,NF-kB SEAP reporter activity,[1]; [9],0.916
same,NF-kB SEAP reporter activity,[1]; [10],1.03
O=C(NC1(c2ccccc2)CC1)c1c(CN2CCC(N3CCCCC3)CC2)c(-c2cccc(C(F)(F)F)c2)nc2cc(Br)ccc12 (library stock concentration (final ~1000-fold dilution): 10 mM),NF-kB SEAP reporter activity,[3]; agonist: LPS (TLR4) 0.1 ug/mL,2.58
same,NF-kB SEAP reporter activity,[3]; [6],0.897
same,NF-kB SEAP reporter activity,[3]; [7],0.896
same,NF-kB SEAP reporter activity,[3]; [8],1.27
CN1C(=O)C(NC(=O)c2n[nH]c(Cc3ccccc3)n2)COc2ccccc21 (configuration not stated) (library stock concentration (final ~1000-fold dilution): 10 mM),NF-kB SEAP reporter activity,[2]; agonist: LPS (TLR4) 0.1 ug/mL,1.01
same,NF-kB SEAP reporter activity,[2]; [6],1.59
same,NF-kB SEAP reporter activity,[2]; [7],1.01
same,NF-kB SEAP reporter activity,[2]; [8],1.15
CN1C(=O)C(NC(=O)c2n[nH]c(Cc3ccccc3)n2)COc2ccccc21 (configuration not stated),NF-kB SEAP reporter activity,[1]; [4],1.3
same,NF-kB SEAP reporter activity,[1]; [5],0.971
CN(C/C=C/C#CC(C)(C)C)Cc1cccc2ccccc12 (library stock concentration (final ~1000-fold dilution): 10 mM),NF-kB SEAP reporter activity,[2]; agonist: LPS (TLR4) 0.1 ug/mL,4.26
same,NF-kB SEAP reporter activity,[2]; [6],0.849
same,NF-kB SEAP reporter activity,[2]; [7],0.95
same,NF-kB SEAP reporter activity,[2]; [8],1.44
CN(C/C=C/C#CC(C)(C)C)Cc1cccc2ccccc12.Cl (library stock concentration (final ~1000-fold dilution): 10 mM),NF-kB SEAP reporter activity,[2]; agonist: LPS (TLR4) 0.1 ug/mL,3.51
same,NF-kB SEAP reporter activity,[2]; [6],0.849
same,NF-kB SEAP reporter activity,[2]; [7],0.948
same,NF-kB SEAP reporter activity,[2]; [8],1.3
CN(C/C=C/C#CC(C)(C)C)Cc1cccc2ccccc12,NF-kB SEAP reporter activity,[1]; [4],1.6
same,NF-kB SEAP reporter activity,[1]; [5],2.02
CN(C/C=C/C#CC(C)(C)C)Cc1cccc2ccccc12.Cl,NF-kB SEAP reporter activity,[1]; [4],1.56
same,NF-kB SEAP reporter activity,[1]; [5],2.08
COc1cc2c(cc1OC)CN(C(=O)/C=C/c1c(-c3ccccc3)n(C)c3ncccc13)CC2.Cl,NF-kB SEAP reporter activity,[1]; [4],1
same,NF-kB SEAP reporter activity,[1]; [5],1.02
COc1cc2c(cc1OC)CN(C(=O)/C=C/c1c(-c3ccccc3)n(C)c3ncccc13)CC2.Cl (library stock concentration (final ~1000-fold dilution): 10 mM),NF-kB SEAP reporter activity,[2]; agonist: LPS (TLR4) 0.1 ug/mL,1.15
same,NF-kB SEAP reporter activity,[2]; [6],1.14
same,NF-kB SEAP reporter activity,[2]; [7],1.15
same,NF-kB SEAP reporter activity,[2]; [8],1.18
